TDP1 block: TDP1 (human) enzyme inhibition; Q9NUW8; recombinant TDP1, AlphaScreen DNA substrate cleavage; Potency, µM (doses to about 130 µM), inactives show top-dose activity change, negative = inhibition, actives largely listed as inhibitors; 350,000 compounds, 0.28% hits; AID 485290; further: nearly all actives have a fitted effect of over 40% in size
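E. coli-derived human Tdp1, 1 nM final. Cpd preinc 15 min RT; substrate 15 nM final, 5 min RT; AS bead mix 10 ug/ml final, 10 min RT. Signal loss = tyrosine-FITC cleavage. No-enzyme wells = max signal.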
VDR inh: blocks the human vitamin D receptor. P11473. VDR-SRC2-3 peptide fluorescence polarization, 2 h. Potency, µM, without a hit: max response, negative = inhibition, most hits filed as inhibitors. 400,000 compounds, 0.93% hits. AID 504847
Target sequence (P11473 whole entry, looked up): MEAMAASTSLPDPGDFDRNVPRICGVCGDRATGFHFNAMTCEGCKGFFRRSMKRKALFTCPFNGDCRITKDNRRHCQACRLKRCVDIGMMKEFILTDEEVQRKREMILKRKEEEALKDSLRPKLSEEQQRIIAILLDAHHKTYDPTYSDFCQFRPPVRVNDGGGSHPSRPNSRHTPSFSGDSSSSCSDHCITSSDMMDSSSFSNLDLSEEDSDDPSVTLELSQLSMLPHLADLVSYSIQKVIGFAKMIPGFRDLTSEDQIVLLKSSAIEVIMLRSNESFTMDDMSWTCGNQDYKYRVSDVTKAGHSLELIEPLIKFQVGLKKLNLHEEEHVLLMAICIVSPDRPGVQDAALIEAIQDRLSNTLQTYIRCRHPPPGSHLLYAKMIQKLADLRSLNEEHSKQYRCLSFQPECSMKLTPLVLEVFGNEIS
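Reagent solutions, kept cold and dark, are dispensed first; compounds are then pinned in at 23 nl, plates briefly spun, and incubated 2 h at ambient temperature. Inhibition of VDR–SRC2-3 peptide binding is read by fluorescence polarization.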
TDP1 cell CPT: DT40-hTDP1 cell growth loss with CPT; chicken DT40 Tdp1-/-;hTDP1 cells + 20 nM CPT, ATP luminescence, 48 h; Potency, µM (highest dose often 46.2 µM), inactives show at the highest dose activity change, negative = growth inhibition, usual class: inhibitors; 420,000 compounds, 12% hits; further: nearly all actives have a fitted effect of over 55% in size
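Cell growth measured by CellTiter-Glo luminescence after a minimum 48 h, 37 C compound exposure with 20 nM CPT in Tdp1-knockout DT40 cells stably expressing hTDP1, seeded 400/well; qHTS titration format.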
TDP1 cell noCPT: qHTS for Inhibitors of human tyrosyl-DNA phosphodiesterase 1 (TDP1): qHTS in cells in absence of CPT; DT40 Tdp1-/- hTDP1 cells, no CPT, ATP luminescence, 48 h; Potency, µM (series often up to 46.2 µM), for the others: at the top dose activity change, negative = growth inhibition, usual class: inhibitors; 420,000 compounds, 15% hits; AID 686978, 2013; further: nearly all actives have a fitted effect of over 55% in size
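Cells were dispensed at 400 per well, compounds added by pin tool, plates incubated ≥48 hr at 37 °C, then CellTiter-Glo added for 30 min at room temperature before luminescence reading. Line: DT40 Tdp1-/- complemented with hTDP1; camptothecin omitted.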
KAT2A inh: inhibitors of human GCN5L2 histone acetyltransferase | AID 504327 | Q92830 | 390,000 compounds, 0.21% hits | Potency, µM (titrated, usually from 58.9 µM), for the others: top-dose activity change, negative = inhibition, actives largely listed as inhibitors | GCN5L2 HAT assay, ThioGlo1 CoA-SH fluorescence
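Compounds, pin-transferred from DMSO stocks, meet 20nM GCN5L2 for 15 min before the reaction begins with H3(1-25) peptide (75uM) and acetyl-CoA (70uM). Thiol-reactive ThioGlo1 reports CoA release over 20 min at room temperature.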
PLK1 PBD block: PLK1 (human) polo-box domain binding inhibition; Plk1 PBD binding of FITC phosphopeptide, fluorescence polarization; Potency, µM, for inactives: max response, negative = inhibition, actives largely listed as inhibitors; 360,000 compounds, 2.8% hits; AID 720504; further: series mostly up to about 57 µM; nearly all actives have a fitted effect of over 65% in size
* marks the source's active call; other numbers are inactive results; ? = inconclusive; . = no result shown. Sampled rows, rich in hits. Any-hit rate of the full collection: about 18%. The call rests on the fitted dose curve; in most records, active means well fitted curve in the direction sought with a large enough effect; inconclusive means small, poorly fitted or top-dose-only effect, or another doubt; inactive means no such curve, though single readings can be large; an effect the other way counts as inactive or inconclusive. On the % scale 0 is the no-effect control and ±100 the full control effect; potency means the concentration at half of the fitted maximal effect.

SMILES	TDP1 block	VDR inh	TDP1 cell CPT	TDP1 cell noCPT	KAT2A inh	PLK1 PBD block
Cc1ccc(S(=O)(=O)c2nc(S(=O)(=O)c3ccccc3)sc2NCCCOC(C)C)cc1	5%	-1%	?	12µM*	-5%	.
COc1ccc(OC)c(NC(=O)C2(C)CCN2C(=O)C(C)(C)c2ccccc2)c1 (stereo unspecified)	.	.	?	?	.	10%
COc1ccc(C(=O)CCC(=O)Nc2cc(C)ccc2C)cc1	1%	8%	-3%	-23%	2%	.
O=C(COc1ccccc1)NNC(=S)NC(=O)c1ccccc1	3%	15%	?	?	-17%	?
Cc1[nH]n(-c2ccccc2)c(=O)c1/C=N/N1C(=O)c2cccc3cccc(c23)C1=O	8%	-17%	?	16µM*	-5%	-17%
CCOC(=O)c1[nH]c(C)c(CCC(=O)NCc2ccccc2Cl)c1C	5%	16%	?	?	4%	.
COc1cccc(NC(=O)N(Cc2cn(C)c3ccccc23)C2CCCCC2)c1	7%	-14%	4.1µM*	7.3µM*	-8%	.
Cc1ccc(-c2ccc(CN3C(CC(C)C)C(=O)N(Cc4cn(CC5CCCCC5)nn4)CCS3(=O)=O)cc2)cc1 (stereo unspecified)	.	.	21µM*	16µM*	.	-7%
CCO/C=C1/C(=O)N(Cc2ccccc2)C(=O)c2ccccc21	5%	-32%	-5%	-21%	0%	?
CN(C)Cc1ccccc1-c1nccc(N(C)Cc2ccco2)n1	.	-1%	21µM*	?	-2%	.
CCOC(=O)c1nnc2cc(C)nn2c1C	.	9%	8%	-2%	-6%	-9%
N[C@@H](C(=O)N[C@@H]1C(=O)N2C(C(=O)O)=C(CSc3cn[nH]n3)CS[C@H]12)c1ccc(O)cc1	.	.	9%	4%	.	.
CCOC(=O)c1c(C)oc2nc(C)nc(NCCCN3CCN(c4cc(C)ccc4C)CC3)c12	-1%	21%	?	-3%	1%	.
COc1cccc(C(=O)NC2CCCc3ccccc32)c1OC (stereo unspecified)	.	-4%	?	23µM*	-3%	1%
CCSc1nnc(Cn2c(=O)sc3ccccc32)n1C	8%	?	13µM*	-14%	2%	?
Cc1cc(O)c(C(C)C)cc1N=Cc1ccc([N+](=O)[O-])cc1	.	50µM*	7.3µM*	16µM*	.	-23%
O=C(NC1CCCc2ccccc21)c1n[nH]c(=O)c2ccccc12 (stereo unspecified)	-5%	-28%	?	6.5µM*	-8%	-11%
CC(=O)c1ccc(NC(=O)c2cnc(N3CCCC3)nc2C)cc1	-1%	8%	-18%	?	8%	.
CCn1c(SC(C)C(=O)O)nc2sc3c(c2c1=O)CCC3 (stereo unspecified)	11µM*	-16%	-13%	-5%	-14%	?
COc1cccc(C2Nc3c(F)cc(Br)cc3C3C=CCC32)c1OC (stereo unspecified)	8%	-4%	16µM*	18µM*	-1%	4%
O=C(CCNS(=O)(=O)c1ccc2nsnc2c1)N1CCN(c2ccncc2)CC1	1%	4%	?	16µM*	-2%	-2%
Nc1ccn([C@@H]2O[C@H](C(=O)N3CCN(c4ccc(Cl)cn4)CC3)[C@@H](O)[C@H]2O)c(=O)n1	.	.	1%	16%	.	-3%
COc1cccc(CNc2nc3cc(-c4ccsc4)sc3c(=O)n2C)c1OC	.	.	?	?	.	2%
CC(=O)c1ccc(NC(=O)C(C)N2CCN(C/C=C/c3ccccc3)CC2)cc1 (stereo unspecified)	3%	-16%	-16%	?	-9%	-12%
CCN(CC)CCOC(=O)/C=C/c1ccccc1	5%	0%	-11%	-1%	?	-9%
SMILES	TDP1 block	VDR inh	TDP1 cell CPT	TDP1 cell noCPT	KAT2A inh	PLK1 PBD block
O=C(NCC(=O)N1CC=C(c2ccccc2)CC1)c1ccccc1Br	3%	-6%	?	21µM*	-2%	4%
COC(=O)[C@@]1(Cc2ccc(OC)cc2)[C@H]2c3cc(C(=O)N(C)C)n(Cc4cc(F)c(F)c(F)c4)c3C[C@H]2CN1C(=O)c1ccccc1	14%	.	.	.	.	.
CCN(CC)c1ccc(C(=O)N2CCc3c([nH]c4ccccc34)C2c2ccc(F)cc2)cc1 (stereo unspecified)	5%	3%	2.9µM*	?	-16%	.
Cc1ccc(NC(=O)CCCCCC2NC(=O)NC2C)cc1 (stereo unspecified)	14%	-2%	-22%	6%	-7%	-7%
Cc1cc2cc(NC(=O)c3ccco3)ccc2[nH]1	-1%	2%	-2%	-8%	0%	-21%
CC(=O)Nc1ccc(S(=O)(=O)N(C)Cc2cnn(C)c2)cc1	3%	4%	-29%	16µM*	?	-9%
COc1ccc(/C=N/NC(N)=S)cc1OC(=O)c1cccc2ccccc12	8%	-7%	15µM*	18µM*	-14%	4%
Cc1ccc(Cc2nc3ccccc3nc2SCC(=O)N2CCCCC2)cc1	0%	-1%	?	21µM*	-19%	.
CSCC[C@H](NC(=O)[C@H](CC(C)C)NC(=O)[C@H](CO)NC(=O)[C@H](CCC(=O)O)NC(=O)[C@H](CC(C)C)NC(=O)[C@H](Cc1ccc(O)cc1)NC(=O)[C@H](CCCCN)NC(=O)[C@H](CCCCN)NC(=O)[C@H](C)NC(=O)[C@H](CO)NC(=O)[C@H](CC(C)C)NC(=O)[C@H](CCC(N)=O)NC(=O)CNC(=O)[C@H](CC(C)C)NC(=O)[C@H](CC(C)C)NC(=O)[C@H](CCCCN)NC(=O)[C@H](CO)NC(=O)[C@H](Cc1ccccc1)NC(=O)[C@H](CC(=O)O)NC(=O)[C@H](CO)NC(=O)[C@@H](NC(=O)[C@H](Cc1ccccc1)NC(=O)[C@@H](NC(=O)CNC(=O)[C@H](CC(=O)O)NC(=O)[C@H](C)NC(=O)[C@@H](N)Cc1cnc[nH]1)C(C)C)[C@@H](C)O)C(N)=O	13%	-5%	.	.	-3%	.
COc1cccc(C(=O)NNc2c3ccccc3nc3ccccc23)c1	.	-12%	?	12µM*	-3%	5%
Cc1cccc2cc(/C=C/C(=O)c3ccco3)c(Cl)nc12	-1%	?	4.6µM*	8.2µM*	-5%	-16%
COCC1CCN(Cc2cn(Cc3ccccc3)nc2-c2cc3ccccc3o2)CC1	-2%	4%	?	-25%	7%	1%
Cc1ccc2cc(C(c3nnnn3C3CCCC3)N(Cc3ccccc3)Cc3ccco3)c(=O)[nH]c2c1 (stereo unspecified)	6%	-10%	21µM*	?	-11%	-2%
CCOP(=O)(OCC)C(NC(=O)c1cccs1)c1ccccc1 (stereo unspecified)	8%	0%	5%	5%	-2%	-4%
O=C(NC1CC1)c1ccc2c(c1)S(=O)(=O)c1cc(Cl)ccc1C2=O	-8%	.	.	.	2%	.
CC(=O)O[C@]1(C(C)=O)CC[C@H]2[C@@H]3C=CC4=CC(=O)C=C[C@]4(C)[C@H]3CC[C@@]21C	.	1%	?	15µM*	-4%	2%
